Among all 5,500 compounds or so, about 2,000 (36%) were called active. Roughly 18% stayed inconclusive and do not appear here. Rule as the data show it: active = normalized growth mostly below about 0.91 (no sharp cut-off); inconclusive = no clear call, values can overlap the other calls; inactive = mostly above about 0.92. The list shows a part of the results.
Test: chemical genetic growth profiling, strain panel (AID 1159580);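 also: tested at 20 µM; growth read once vehicle control cultures reached saturation at 30 °C; 1 = growth at the plate median or of vehicle wells; lower values mean less growth of the strain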
Conditions: S. cerevisiae deletion strains, growth OD

Measured: normalized growth

CCCCCCCC/C=C\CCCCCCCC(=O)NCCc1ccc(O)c(O)c1
active: locus YGR229C, strain SMI1, active compounds read low 0.811 | locus YNL153C, strain GIM3, active compounds read low 0.811
inactive: locus YAL040C, strain CLN3, active compounds read low 1.01 | locus YCL061C, strain MRC1 (second series), active compounds read low 0.987 | locus YDR363W, strain ESC2, active compounds read low 0.981 | locus YER002W, strain NOP16, active compounds read low 1 | locus YMR307W, strain GAS1, active compounds read low 0.987 | locus YNL175C, strain NOP13, active compounds read low 0.999 | locus YNL197C, strain WHI3, active compounds read low 0.987 | locus YNL224C, strain SQS1, active compounds read low 1.02 | locus YOR083W, strain WHI5 (second series), active compounds read low 0.876 | locus YPL055C, strain LGE1, active compounds read low 1 | locus YPL241C, strain CIN2, active compounds read low 0.993

Reference: PubChem BioAssay AID1159580 (chemical genetic matrix, 2015)
